Structures are written as SMILES. Compounds without any hit were thinned out: in the full panel of roughly 83,000, 20% have a hit.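 48-hour exposure, single concentration, 96-well plates; percent growth endpoint where 0 means no net growth. Active: below 10.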 Activity calls are given as the source filed them.

The test system of one experiment is MOLT-4 leukemia. The experiment is described as follows: NCI-60 one-dose screen, 48 h (100 = growth as untreated, 0 = no growth, -100 = all killed). The note with it: 10 µM unless noted.
For the molecule `CN1C(=O)N(C)C2C1NN=c1s/c(=C\c3ccc(Cl)cc3Cl)c(=O)n12` (stereo not drawn), the growth was 13.1% (inactive). Still for that read-out and setting: to `COc1ccc2occ(C3=C(c4c[nH]c5ccccc45)C(=O)NC3=O)c2c1` belongs 30.2% (inactive); to `CCN1CCN(C(=S)SCC(=O)Nc2nc3ccc(C)cc3s2)CC1`, 111% (inactive); to `Cc1c(-c2csc(-n3nc(C(F)(F)F)cc3C(F)(F)F)n2)no[n+]1[O-]`, 87.3% (inactive). Same read-out and setting: for `N#C/C(=C\c1c(-c2ccccc2)[nH]c2ccccc12)S(=O)(=O)c1ccccc1` the value was 33.7% (inactive). On the same count and under the same terms, for `CC(=O)O[C@@H]1/C=C/C(=O)N[C@@H](C)CCC/C=C/[C@@H]2CCC[C@H]21` the value was 93.6% (inactive); for `CN1C(=O)N(C)C2C1NN=c1s/c(=C\c3ccc([N+](=O)[O-])cc3)c(=O)n12` (stereo not drawn), 64.3% (inactive).

As to `O=C(N=Nc1c(O)[nH]c2ccccc12)c1oc2ccccc2c1CN1CCN(c2ccccc2)CC1`, the growth is 30.7% (inactive). `COC(=O)/C(=C\c1c(-c2ccccc2)[nH]c2ccccc12)S(C)(=O)=O`: the growth was 25.6% (inactive). Consider `COc1ccccc1C1=C(Br)C(=O)c2nc(C)ccc2C1=O`, for which the growth was 117% (inactive). On to `Cc1cccc2c(=O)c3c(sc12)c(N1CCNCC1)nc1ccccc13`, for which the growth was 33.8% (inactive). As to `CCN(CC)CCNC(=O)C(Cl)=C1C(Cl)=C(Cl)C(Cl)=C1Cl`, the growth was 15% (inactive).

In the case of `N#CC(C#N)=Cc1c(-c2ccccc2)[nH]c2ccccc12`, the growth was 26.9% (inactive). Same read-out and setting: for `C=CCN1C(=O)/C(=c2\sc3n(c2=O)NC2C(N=3)N(CC)C(=O)N2CC)c2ccccc21` (stereo not drawn) the value was 36.4% (inactive); for `CC(C)Cn1c2c(c(=S)[nH]c1=O)CCC2`, 108% (inactive); for `COC(=O)/C(=C\c1c(C)[nH]c2ccccc12)S(=O)(=O)c1ccccc1`, 15.5% (inactive).

On to `CCCCN1CCN(c2ccc3nc(-c4ccc5nc(-c6ccc(C(F)(F)F)cc6)[nH]c5c4)[nH]c3c2)CC1`, for which the growth was -61% (active). The same measure, in the same setting: for `CN1C(=O)N(C)C2C1NN=c1s/c(=C\c3c[nH]c4ccccc34)c(=O)n12` (stereo not drawn) the value was 14.9% (inactive); for `Cc1ccc2c(n1)C(=O)C(Oc1ccc(Br)cc1)=CC2=O`, 87.9% (inactive); for `COc1cc(/C=C2\Oc3cc(OCCCN4CCCC4)ccc3C2=O)cc(OC)c1`, -22.9% (active).

As for `Cc1cccc(NC(=O)c2sc3nc4c(cc3c2N)CCCC4)c1C`, the growth was 19.3% (inactive). `CCN1C(=O)N(CC)C2Nn3c(s/c(=C4\C(=O)N(C(C)C)c5ccccc54)c3=O)=NC21` (stereo not drawn): the growth is 19.6% (inactive). With `O=C1/C=C/[C@@H](O)[C@@H]2C[C@@H](O)C[C@H]2/C=C/CCCCO1`, the growth is 5.39% (active).

With `CCOC(=O)c1sc(-c2ccc(OS(=O)(=O)c3ccc(Br)s3)c(C=O)c2)nc1C`, the growth was 9.25% (active). For the molecule `CNCCNc1nc2ccccc2c2c(=O)c3cccc(C)c3sc12`, the growth was -29.5% (active).

`O=C(CN1C=NC2C(N3CCOCC3)=NC=NC21)c1ccc(Br)cc1` (stereo not drawn): the growth was 105% (inactive). Regarding `COc1ccc(OC)c(NC(=O)/C(C#N)=C/c2ccco2)c1`, the growth was 78.7% (inactive).

On to `CCN1C(=O)N(CC)C2C1NN=c1s/c(=C3\C(=O)N(CC(C)(C)C)c4ccccc43)c(=O)n12` (stereo not drawn), for which the growth was 16.3% (inactive). On the same count and under the same terms, to `CCN1C(=O)N(c2ccccc2)C2NN=c3s/c(=C4\C(=O)N(C(C)C)c5ccccc54)c(=O)n3C21` (stereo not drawn) belongs 20.9% (inactive); to `COc1ccc(C2=C(c3cccc(OC)c3)C(=O)c3ccc(C)nc3C2=O)cc1`, -31.5% (active). On the same count and under the same terms, to `CN1C(=O)N(C)C2Nn3c(s/c(=C\c4ccc(Cl)cc4Cl)c3=O)=NC21` (stereo not drawn) belongs 64.1% (inactive); to `COc1cccc(C(=O)Cn2cc(/C=C(\C#N)S(=O)(=O)c3ccccc3)c3ccccc32)c1`, 103% (inactive); to `CCCN1C(=O)N(CCC)C2C1NN=c1s/c(=C3\C(=O)N(C(C)C)c4ccccc43)c(=O)n12` (stereo not drawn), 46.3% (inactive).

As to `N#C/C(=C\c1c(-c2ccccc2)[nH]c2ccccc12)C(=O)c1ccccc1`, the growth was 38.9% (inactive). Take `COC(=O)/C(CCC=C(C)C)=C1\[C@@H](OC(C)=O)C[C@@]2(C)[C@H]1CC(=O)[C@H]1[C@@]3(C)CC[C@H](NCc4ccccc4)[C@@H](C)[C@@H]3CC[C@@]12C`: the growth is 61.7% (inactive). Same read-out and setting: to `O=C1C(=O)c2c(ccc3ccccc23)-c2ccccc21` belongs -31.3% (active); to `CCOC(=O)c1ccc(N=Cc2sc(=O)[nH]c2O)cc1`, 99.9% (inactive); to `COC(=O)c1c2c(c(C)[n+]([O-])c1C)C(=O)C(NCc1ccc(Br)cc1)=CC2=O`, 35% (inactive). Take `COc1ccc2[nH]c(O)c(N=NC(=O)c3oc4ccccc4c3C)c2c1`: the growth was 50.9% (inactive).

The next experiment has as its system SR leukemia. The experiment is described as above. The conditions noted are these: 10 µM unless noted.
`CN1C(=O)N(C)C2C1NN=c1s/c(=C\c3ccc(Cl)cc3Cl)c(=O)n12` (stereo not drawn): the growth was 4.89% (active).

As for `COc1ccc2occ(C3=C(c4c[nH]c5ccccc45)C(=O)NC3=O)c2c1`, the growth is 29.4% (inactive).

On to `CCN1CCN(C(=S)SCC(=O)Nc2nc3ccc(C)cc3s2)CC1`, for which the growth was 103% (inactive). Consider `Cc1c(-c2csc(-n3nc(C(F)(F)F)cc3C(F)(F)F)n2)no[n+]1[O-]`, for which the growth is 91.1% (inactive).

`N#C/C(=C\c1c(-c2ccccc2)[nH]c2ccccc12)S(=O)(=O)c1ccccc1`: the growth is 17.9% (inactive).

Turning to `CN1C(=O)N(C)C2C1NN=c1s/c(=C\c3ccc([N+](=O)[O-])cc3)c(=O)n12` (stereo not drawn), the growth is 22% (inactive). Turning to `O=C(N=Nc1c(O)[nH]c2ccccc12)c1oc2ccccc2c1CN1CCN(c2ccccc2)CC1`, the growth was 1.67% (active). On to `COC(=O)/C(=C\c1c(-c2ccccc2)[nH]c2ccccc12)S(C)(=O)=O`, for which the growth is 45.1% (inactive). As to `Cc1cccc2c(=O)c3c(sc12)c(N1CCNCC1)nc1ccccc13`, the growth is -17% (active). Take `CCN(CC)CCNC(=O)C(Cl)=C1C(Cl)=C(Cl)C(Cl)=C1Cl`: the growth is 34.8% (inactive). On to `N#CC(C#N)=Cc1c(-c2ccccc2)[nH]c2ccccc12`, for which the growth was 32.2% (inactive). Still for that read-out and setting: for `C=CCN1C(=O)/C(=c2\sc3n(c2=O)NC2C(N=3)N(CC)C(=O)N2CC)c2ccccc21` (stereo not drawn) the value was 21.1% (inactive); for `CC(C)Cn1c2c(c(=S)[nH]c1=O)CCC2`, 106% (inactive); for `COC(=O)/C(=C\c1c(C)[nH]c2ccccc12)S(=O)(=O)c1ccccc1`, 27.2% (inactive).

With `CCCCN1CCN(c2ccc3nc(-c4ccc5nc(-c6ccc(C(F)(F)F)cc6)[nH]c5c4)[nH]c3c2)CC1`, the growth was -46.8% (active). With `CN1C(=O)N(C)C2C1NN=c1s/c(=C\c3c[nH]c4ccccc34)c(=O)n12` (stereo not drawn), the growth was 8.78% (active).

As for `Cc1ccc2c(n1)C(=O)C(Oc1ccc(Br)cc1)=CC2=O`, the growth is 92.1% (inactive). Take `COc1cc(/C=C2\Oc3cc(OCCCN4CCCC4)ccc3C2=O)cc(OC)c1`: the growth was -49.3% (active). Same read-out and setting: for `Cc1cccc(NC(=O)c2sc3nc4c(cc3c2N)CCCC4)c1C` the value was 34.7% (inactive). The same measure, in the same setting: for `CCN1C(=O)N(CC)C2Nn3c(s/c(=C4\C(=O)N(C(C)C)c5ccccc54)c3=O)=NC21` (stereo not drawn) the value was 21.2% (inactive). Take `O=C1/C=C/[C@@H](O)[C@@H]2C[C@@H](O)C[C@H]2/C=C/CCCCO1`: the growth is 14.4% (inactive).

As for `CCOC(=O)c1sc(-c2ccc(OS(=O)(=O)c3ccc(Br)s3)c(C=O)c2)nc1C`, the growth is 13.9% (inactive).

As to `CNCCNc1nc2ccccc2c2c(=O)c3cccc(C)c3sc12`, the growth is -29.9% (active). `O=C(CN1C=NC2C(N3CCOCC3)=NC=NC21)c1ccc(Br)cc1` (stereo not drawn): the growth is 104% (inactive). On the same count and under the same terms, for `COc1ccc(OC)c(NC(=O)/C(C#N)=C/c2ccco2)c1` the value was 74.3% (inactive); for `CCN1C(=O)N(CC)C2C1NN=c1s/c(=C3\C(=O)N(CC(C)(C)C)c4ccccc43)c(=O)n12` (stereo not drawn), 6.48% (active). The same measure, in the same setting: to `CN1C(=O)N(C)C2Nn3c(s/c(=C\c4ccc(Cl)cc4Cl)c3=O)=NC21` (stereo not drawn) belongs 35.9% (inactive); to `COc1cccc(C(=O)Cn2cc(/C=C(\C#N)S(=O)(=O)c3ccccc3)c3ccccc32)c1`, 99.4% (inactive). As for `CCCN1C(=O)N(CCC)C2C1NN=c1s/c(=C3\C(=O)N(C(C)C)c4ccccc43)c(=O)n12` (stereo not drawn), the growth is 7.97% (active). The same measure, in the same setting: to `N#C/C(=C\c1c(-c2ccccc2)[nH]c2ccccc12)C(=O)c1ccccc1` belongs 52.3% (inactive). With `COC(=O)/C(CCC=C(C)C)=C1\[C@@H](OC(C)=O)C[C@@]2(C)[C@H]1CC(=O)[C@H]1[C@@]3(C)CC[C@H](NCc4ccccc4)[C@@H](C)[C@@H]3CC[C@@]12C`, the growth is 1.93% (active). Still for that read-out and setting: for `O=C1C(=O)c2c(ccc3ccccc23)-c2ccccc21` the value was 5.07% (active); for `CCOC(=O)c1ccc(N=Cc2sc(=O)[nH]c2O)cc1`, 117% (inactive). The same measure, in the same setting: for `COC(=O)c1c2c(c(C)[n+]([O-])c1C)C(=O)C(NCc1ccc(Br)cc1)=CC2=O` the value was 30.2% (inactive).

(Values after PubChem BioAssay (NCI).)
